Screen size: about 350,000 compounds; about 550 (0.16%) were called active. For the sample, actives were picked, then their nearest neighbours and some compounds at random. A number with no mark means an inactive call. Cut-off read from the data, not from the text of the source: active = activation mostly above about 9.7% (no sharp cut-off); inconclusive = no clear call, values can overlap the other calls; inactive = mostly below about 3.7%.
Test: induces V. cholerae light production without autoinducers, primary screen, BH1578 luxS cqsA deficient, single point (AID 588436)
Details: V. cholerae BH1578 lux reporter, luminescence, 6 h, at 18.7 µM; active compounds read high

SMILES	activation
O=C(CN1CCCCC1)Nc1ccc(Br)cc1C(=O)c1ccccc1Cl	-0.319%
CC(=O)Nc1ccc(Oc2ccc3c(c2)C(=O)NC3=O)cc1	0.165%
CCN(CC)S(=O)(=O)c1ccc2c3c(cccc13)C(=O)S2	inactive
CCc1cccc2c(=O)c(C(=O)NCCCOC)c[nH]c12	inactive
Cc1ccc(S(=O)(=O)NNC(=O)/C=C/c2cccc(F)c2)cc1	inactive
CC(=O)OC(C)C[N+](C)(C)C (stereo not given)	22.9% (active)
Cc1nonc1C1CCCN1Cc1nc(-c2ccc(F)cc2F)oc1C (stereo not given)	2.27%
Cc1cc(C)nc(SCc2cn3c(C)cc(C)nc3n2)n1	-0.12%
COc1ccc2[nH]c(=O)c(CN(Cc3cccnc3)S(=O)(=O)c3ccccc3F)cc2c1	0.282%
CCN(CC)c1nc(-c2ccccc2)cc(C(F)(F)F)c1C#N	17.9% (active)
COC(=O)C1=C(C)N(c2ccc(C)cc2)/C(=C/c2ccc(O)cc2)C1=O	-0.588%
Cc1onc(-c2ccccc2)c1C(=O)N1CCN(S(=O)(=O)c2ccccc2C(F)(F)F)CC1	-0.206%
Cc1nc(-c2ccccc2)cn2c1nc1ccccc12	inactive
CCn1nnc2cc(C(=O)Nc3ccc(C(=O)OC(C)C)cc3)ccc21	inactive
CCOP(=O)(OCC)C(Nc1cccc(C)c1)c1ccc(F)cc1 (stereo not given)	-0.244%
CNC(=O)N1c2ccccc2C=Cc2ccccc21	-0.261%
CCOC(=O)c1nnn(-c2nonc2-n2cccc2)c1CN1CCC(C(=O)OCC)CC1	inactive
CC(=O)N1CCN(C(=O)C2(NC(=O)Nc3ccc(C)cc3)CCCCC2)CC1	-0.583%
O=C(Nc1ccc2c(c1)CCC2)c1cccc(S(=O)(=O)Nc2ccccc2Cl)c1	0.69%
CCOC(=O)C1(CCOc2ccccc2)CCN(Cc2cc(OC)cc(OC)c2)CC1	21.2% (active)
COc1ccc(OCCCC(=O)Nc2cccc(S(=O)(=O)N3CCCCCC3)c2)cc1	-0.87%
Cc1cccc(C)c1NC(=O)COC(=O)c1ccccc1O	-0.155%
COc1ccc(CNS(=O)(=O)c2ccc(NC(=O)N3CCCCC3)cc2)cc1	inactive
Cc1ccsc1-c1nc(CSCC(=O)NCCN2CCCC2)c(C)o1	-0.308%
Cc1noc(C)c1S(=O)(=O)N(C)Cc1ccccc1	inactive

SMILES	activation
Cc1cc(-n2cnc(-c3cn(C)nc3C)n2)no1	inactive
Cc1ccc(SCC(=O)c2sc(-c3ccccc3)nc2C)cc1	25% (active)
COc1cccc(CN(C)C(=O)CC23CC4CC(CC(C4)C2)C3)c1OC	inactive
CN(C)/C=C/c1c(C#N)c(=O)ncn1Cc1ccccc1	inactive
CCN1CN(Cc2ccccc2)CNC1=S	inactive
CC(=O)Cn1cnc2c(cnn2-c2ccccc2)c1=O	inactive
COCC1CCCCN1C(=O)c1cc(COc2ccc(C)c(C)c2)on1 (stereo not given)	inactive
COc1ccc(CC(=O)c2ccc(O)cc2O)cc1OC	1.54%
COc1cccc(NS(=O)(=O)c2ccc3[nH]cc(C(=O)NCCCOC(C)C)c(=O)c3c2)c1	inactive
O=C(CCN1C(=O)c2ccccc2C1=O)C1=NN[C@@H]2C(=O)N(c3ccc(F)cc3)C(=O)[C@H]12	1.21%
O=C(O)c1cc(S(=O)(=O)Nc2ccc3cn[nH]c3c2)ccc1Br	-0.342%
CCNc1nc(NCC)nc(N(C)n2cnnc2)n1	-0.319%
CC(=O)N1C(=O)C2(Nc3ccccc3N2)c2ccccc21	inactive
COc1ccc(NC(=O)CN(C)C(=O)CC2CCCCC2)cc1	-0.68%
Cc1cccc(-n2c(SCC(=O)Nc3cccc(S(=O)(=O)NC4=NCCCCC4)c3)nc3ccccc3c2=O)c1C	-0.796%
CC(C[N+](C)(C)C)OC(N)=O (stereo not given)	inactive
CCCNC(=O)C1(C)CCCN(Cc2cccc(C(F)(F)F)c2)C1 (stereo not given)	inactive
Cc1cc(C)c(S(=O)(=O)n2cc(C(C)C(N)C(=O)O)c3ccccc32)c(C)c1 (stereo not given)	inactive
COc1ccc(CNC(=O)C(c2ccc(O)cc2)N(Cc2ccco2)C(=O)c2snc(C(N)=O)c2N)cc1 (stereo not given)	0.29%
Cn1c(C(=O)O)ccc1S(=O)(=O)N(Cc1ccccc1)Cc1ccccc1	inactive
O=[N+]([O-])c1ccc2nc(-c3ccccn3)[nH]c2c1	inactive
C=CCn1cc(-c2cccc(C(F)(F)F)c2)cc(C#N)c1=O	-4.13%
C/C(=N\NS(=O)(=O)c1cccc([N+](=O)[O-])c1)c1cc2ccccc2o1	-2.5%
C=CCC(C(=O)c1ccccc1)[N+](C)(C)CC=C (stereo not given)	inactive
CCOc1ccccc1NC(=O)CCc1nnc2ccc(NCc3ccco3)nn12	-0.0905%

SMILES	activation
O=C(Nc1ccc2oc(-c3ccc4ccccc4c3)nc2c1)c1cccs1	25% (active)
CC(C)CN(C(=O)Cn1c(=O)cnc2ccccc21)C1CCS(=O)(=O)C1 (stereo not given)	-2.94%
Cc1cccc(N2CCN(C(C)C(=O)N3CCc4ccccc43)CC2)c1C (stereo not given)	-0.336%
CN(CC1CCCO1)S(=O)(=O)c1ccc(C(=O)Nc2ccc([N+](=O)[O-])cc2)cc1 (stereo not given)	inactive
COC(=O)C1=C(C)N=C2SC(C)C(=O)N2C1/C=C/c1ccccc1 (stereo not given)	inactive
COc1ccc(C)cc1NC(=O)NCCCCc1ccccc1	inactive
Cc1ccc(SCC(=O)Nc2nncs2)cc1	inactive
Cc1ccc(C(=O)Cc2nnc(C)s2)cc1	-0.621%
Cc1c(C#N)c2ncn(CC#N)c(=O)c2n1-c1ccccc1	25% (active)
Cc1cccc(-c2oc3ccc(-c4ccc5c(c4)OCO5)cc3c2C#Cc2cncn2C)c1	-1.22%
COC(=O)Cc1ccc(OCC(=O)Nc2ccc(OC(F)(F)F)cc2)cc1	-0.392%
O=C(CN1CCCCCC1)Nc1ccc(Br)cc1[N+](=O)[O-]	45.8% (active)
CC(C)CC(=O)N1CCN(Cc2ccccc2Br)CC1	144% (active)
Cc1sc2nc(COC(=O)C(NC(=O)c3ccc(Cl)cc3Cl)C(C)C)[nH]c(=O)c2c1C (stereo not given)	-0.176%
CC(C)(C)c1ccc(/C=C2\Oc3c(ccc(O)c3CN3CCN(CCO)CC3)C2=O)cc1	-0.166%
COC(CNC(=O)Cn1ncc2ccsc2c1=O)OC	inactive
CSc1ccc(S(=O)(=O)NCc2ccc(Cl)cc2)cc1	-1.22%
COc1ccc(-c2coc3c(C(=O)NC(C)C)cccc23)c(C)c1	-0.54%
COc1ccc(C(C)C)cc1-c1ccc2nncn2c1	-1.12%
COc1cccc(N(C(=O)CNC(=O)c2ccco2)C(C(=O)NC2CCCCC2)c2cccnc2)c1 (stereo not given)	0.162%
CCN(C[C@H]1N[C@@](CC)(C(=O)OC)[C@H]2C(=O)N(Cc3ccccc3)C(=O)[C@@H]12)S(=O)(=O)c1ccc(C(F)(F)F)cc1	inactive
COCCNC(=O)c1ccc2c(c1)ncn2-c1ccc(C)c(Cl)c1	inactive
CC(NC(=O)COC(=O)C1CCN(S(=O)(=O)c2ccccc2C(F)(F)F)CC1)c1ccccc1 (stereo not given)	-0.574%
COC(=O)c1ccc(C2NC(=O)NC(C)=C2C(=O)N(C)C)cc1 (stereo not given)	-3.1%
CC(=O)OCC(COC(C)=O)OC(C)=O	-1.4%

SMILES	activation
Cc1c(Br)c([N+](=O)[O-])nn1CC(=O)Nc1sc2c(c1C(=O)OC(C)C)CCC(C)C2 (stereo not given)	-0.23%
COC(=O)CN1C(=O)C(C)(C)Oc2ccc(C(=O)Nc3cccc(OC)c3)cc21	-0.813%
CCCc1nc2ccccc2c(C(=O)OCc2nnc(-c3cc(OC)c(OC)c(OC)c3)o2)c1CC	-0.28%
O=C(c1ccc(F)cc1)N1CCC(C(=O)N2CCN(S(=O)(=O)c3ccccc3Br)CC2)CC1	inactive
COc1ccc(Cl)cc1NC(=O)CN(C)Cc1ccc(OC)c(OC)c1	-0.294%
CN(C)c1ccc(CSc2ccccc2)cc1	inactive
O=C(NC1CCN(C(=S)NCc2ccco2)CC1)c1ccc(F)cc1	inactive
N#Cc1c(C(F)(F)F)cc(-c2cccs2)nc1N1CCCCC1	-0.871%
NC(=O)c1nsc(C(=O)N(CC(=O)NCc2ccc(F)cc2)Cc2ccco2)c1N	25% (active)
CC(C)c1ccc(NC(=O)CCN2C(=O)c3ccc([N+](=O)[O-])cc3C2=O)cc1	-0.342%
CC(CCc1ccccc1)NCC(O)c1cccc([N+](=O)[O-])c1 (stereo not given)	-0.322%
CCOC(=O)c1c(-c2cccc(N)c2)cn2ccccc12	-1.18%
Cc1cccc(C(=O)OCC(=O)NC(C)C2CC3CCC2C3)c1O (stereo not given)	inactive
O=C(CN1CCC(O)(c2cccc(C(F)(F)F)c2)CC1)NCCc1ccccc1	277% (active)
Cc1cccc(C(=O)OCC(=O)NCC(C)C)c1O	302% (active)
CC1Cc2ccccc2N1S(=O)(=O)c1ccc(Cl)nc1 (stereo not given)	inactive
Cc1oc2cc3oc(=O)ccc3cc2c1C	-0.488%
O=C(COC(=O)CNC(=O)C1CCCCC1)NCc1ccccc1	inactive
COP1(=O)C[C@@H](O)[C@@H](O)[C@@H](COCc2ccccc2)O1 (stereo not given in full)	inactive
O=C(NCc1ccc(Cl)cc1)C(=O)NCC1CCCN1S(=O)(=O)c1cccs1 (stereo not given)	inactive
O=C(Cc1ccc2c(c1)CCCC2)Nc1ccccc1Cl	159% (active)
COc1ccccc1NC(=O)c1cc(N2C(=O)C3C4CCC(C4)C3C2=O)ccc1Cl (stereo not given)	inactive
COc1ccc(Cl)cc1NC(=O)C1CC(=O)N(c2ccc(F)cc2)C1 (stereo not given)	-0.72%
CC1(C)C=C2[C@H]3CC[C@@H]4[C@@]5(C)CCC(=O)C(C)(C)[C@@H]5CC[C@@]4(C)[C@]3(C)CC[C@@]2(C(=O)O)CC1	inactive
CCOC(=O)C1(CCOC)CCN(Cc2ccc(C(=O)OC)cc2)CC1	0.0345%
